# Screening data from PubChem BioAssay.
# IMPase cell inh: cell-permeable inhibitors of inositol monophosphatase (IMPase). CHO-M1 cells, IP1 accumulation, HTRF TR-FRET ratio. inhibition (IP1 accumulation), % at 46.1 µM. 120,000 tested, under 10 active. AID 901; active means well fitted curve in the direction sought with a large enough effect in the signal ratio, not every such curve was filed as active; inconclusive means small, poorly fitted or top-dose-only effect, or a change in a side signal; inactive means no such curve, though single readings can be large or run the other way; the % refers to the signal ratio;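 further: cells stimulated with carbachol in lithium chloride buffer; plate controls were DMSO basal wells for no effect and reference inhibitor wells for full effect; higher means more IMPase inhibition seen as more IP1 and lower FRET ratio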
#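 Elevated IP1 in lysates lowers TR-FRET signal (665/620 ratio and 620 channel reported). Cells were CHO-M1, given carbachol (50 uM as added) plus 50mM LiCl, pH 7.4, 30 min, 37C; compounds titrated up to 46 uM; AC50 by Hill equation.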
# IMPase Li cell: cell-permeable IMPase inhibitors with lithium potentiation; CHO-M1 cells, IP1 TR-FRET (IP-One), carbachol + lithium; Potency, µM (highest dose often 59.4 µM), for the others: at the highest dose activity, negative = IMPase inhibition, most hits filed as inhibitors; 210,000 tested, 0.35% active; AID 1457; active means well fitted inhibition curve with a large enough effect; inconclusive means small, poorly fitted or top-dose-only effect; inactive means no such curve, though single readings can be large or run the other way;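 further: IP1 builds up when IMPase is blocked and the TR-FRET signal falls; potency means the concentration at half of the fitted maximal effect; plate controls were basal vehicle for no effect and high inhibitor control for full effect; nearly all actives have a fitted effect of over 50% in size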
#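 IP1 accumulation measured by competitive TR-FRET in lysed CHO-M1 cells after 30 min compound exposure at 37C, with a small lithium addition to potentiate weak responses. Hill-equation AC50 from ratio and donor-channel data.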
# PNC inhibitor: inhibitors of perinucleolar compartment assembly; PC3M PTB-GFP, PNC prevalence imaging, 16 h; stronger effect = lower value; activity change (PNC), negative = inhibition, % at 10 µM; 140,000 tested, 3.1% active; AID 2417;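 active means readout at or below -70, meaning at least 70% loss of cells showing the perinucleolar compartment, a nuclear body marking cancer cells; inconclusive means readout between -30 and a set limit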;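 further: plate controls were DMSO wells for no effect and camptothecin positive control wells for full effect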
#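 Compounds are pinned in duplicate onto adhered PC3M cells stably expressing GFP-tagged PTB and incubated 16 h at 37 C. Cells are then fixed, nuclei stained with Hoechst, and PNC-positive cells counted.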
# ALDH1A1 inh: ALDH1A1 (human) enzyme inhibition; 220,000 tested, 7.3% active; Potency, µM (doses to about 75.3 µM), without a hit: at the highest dose activity, negative = inhibition, most hits filed as inhibitors; Purified ALDH1A1, NADH fluorescence, propionaldehyde substrate;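 further: potency means the concentration at half of the fitted maximal effect; plate controls were no enzyme wells and a reference inhibitor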
# Target sequence (P00352 whole entry, looked up): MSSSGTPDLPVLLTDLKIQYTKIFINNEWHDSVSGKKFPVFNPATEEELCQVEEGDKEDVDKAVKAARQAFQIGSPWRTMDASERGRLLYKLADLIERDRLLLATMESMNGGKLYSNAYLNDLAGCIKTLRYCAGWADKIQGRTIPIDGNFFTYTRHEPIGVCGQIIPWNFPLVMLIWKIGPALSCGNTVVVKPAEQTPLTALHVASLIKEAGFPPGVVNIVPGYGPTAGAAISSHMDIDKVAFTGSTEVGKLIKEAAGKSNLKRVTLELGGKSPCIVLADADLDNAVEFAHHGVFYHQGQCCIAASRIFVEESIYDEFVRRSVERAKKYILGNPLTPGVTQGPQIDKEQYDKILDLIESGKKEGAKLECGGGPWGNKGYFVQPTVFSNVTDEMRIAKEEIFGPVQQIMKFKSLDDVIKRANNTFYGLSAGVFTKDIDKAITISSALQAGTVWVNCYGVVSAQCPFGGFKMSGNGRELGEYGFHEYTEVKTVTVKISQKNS
# HPGD block: HPGD (human) dehydrogenase inhibition; P15428; purified HPGD, NADH fluorescence kinetic, PGE2 substrate; Potency, µM, for inactives: top-dose activity change, negative = inhibition, usual class: inhibitors; 150,000 tested, 4.3% active; AID 894; further: potency means the concentration at half of the fitted maximal effect
# Target sequence (P15428 whole entry, looked up): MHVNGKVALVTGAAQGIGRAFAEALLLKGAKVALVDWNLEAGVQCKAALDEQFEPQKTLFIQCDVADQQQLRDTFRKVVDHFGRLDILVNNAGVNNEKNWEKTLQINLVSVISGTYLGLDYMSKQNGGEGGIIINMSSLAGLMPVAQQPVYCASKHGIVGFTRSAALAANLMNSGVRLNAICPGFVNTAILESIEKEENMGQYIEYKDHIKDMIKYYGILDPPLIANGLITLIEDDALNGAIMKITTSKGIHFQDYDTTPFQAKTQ
#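 NADH formation kinetics: reaction with 30 uM PGE2 and 1 mM NAD+ (final), 20 nM enzyme, Tris-HCl pH 8 with Tween 20, after 15 min compound preincubation at room temperature. Fluorescence change, last versus first of five reads.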
# Active calls of the source: *; ? = inconclusive; · = no result given; [ ] = remark or other dose. Sampled rows, rich in hits. Any-hit rate of the full collection: about 11%. Unless noted, the call rests on the fitted dose curve; in most records, active means well fitted inhibition curve with a large enough effect (not every such curve was filed as active); inconclusive means small, poorly fitted or top-dose-only effect, or another doubt; inactive means no such curve, though single readings can be large or run the other way. Unless noted, on the % scale 0 is the no-effect control and ±100 the full control effect.
SMILES,IMPase cell inh,IMPase Li cell,PNC inhibitor,ALDH1A1 inh,HPGD block
O=C(Nc1nc(-c2ccccc2)cs1)C1c2ccccc2Oc2ccccc21,0[1.84 µM],5%[38.3 µM],-17,1.8µM*,-14%
Cc1cccc(NC(=S)N(CCN2CCOCC2)Cc2ccccc2F)c1,·,1%,·,-16%,·
COc1cccc(Oc2cn[nH]c2-c2ccc(O)cc2O)c1,1,13%[38.3 µM],-86*,?,-22%
Cc1cc(S(=O)(=O)Nc2ccccc2C(=O)O)ccc1F,·,·,·,?,-21%
C=CCN1C(=O)/C(=C\c2ccco2)C(C(=O)OC)=C1C,·,2%,21,7%,32µM*
CC(C)(C)C(=O)[C@@H]1[C@@H]2C(=O)N(Cc3ccccc3)C(=O)[C@@H]2[C@H]2c3ccccc3C=CN12,-4,33%[38.3 µM],?,?,-15%
O=C(NCC(=O)N(Cc1ccc(F)cc1)C(C(=O)NC1CCCC1)c1ccco1)c1ccco1 (configuration not stated),4,9%[38.3 µM],25,-11%,-1%
O=C(CSC1=NCCS1)NC1CCCC1,-1,-11%[38.3 µM],46,7%,25µM*
CC(C)COC(=O)n1ccc(C(=O)N2CCCCC2)n1,7,-7%[38.3 µM],-24,-3%,10µM*
CC(C)c1cc(C(C)C)c(S(=O)(=O)NNC(=O)c2ccncc2)c(C(C)C)c1,·,14%,-11,-2%,-14%
Cc1ccccc1C(=O)NC(=S)Nc1ccc(S(=O)(=O)N2CCN(C)CC2)cc1,6,22%[38.3 µM],41,10µM*,?
CN(C)S(=O)(=O)c1cccc(NC(=O)c2ccc(N3CCOCC3)c([N+](=O)[O-])c2)c1,·,16%,-10,18µM*,-17%
Cc1cccc(OCCn2nc(C(=O)O)c3ccccc3c2=O)c1,-3,41%[38.3 µM],-27,-12%,28µM*
CCCC(=O)OCCNc1cc(Sc2nc3ccccc3[nH]2)c2nonc2c1[N+](=O)[O-],·,24%,19,7.1µM*,7.9µM*
O=[N+]([O-])c1cccc(Cl)c1Cl,·,-5%,·,-1%,-12%
COCCSc1ccccc1C(=O)NCCc1ccccc1,·,5%,·,?,·
CSCCC1NC2(C(=O)Nc3c2ccc(Cl)c3C)[C@@H]2C(=O)N(C3CCCC3)C(=O)[C@H]12 (some centres not stated),-5,12%[38.3 µM],5,?,-13%
O=C(CNC1CCCCC1)N1CCc2ccccc2C1,4,52%[38.3 µM],1,11µM*,-11%
COc1ccc(-c2nc3cnc(N4CCOCC4)nc3n(CCC#N)c2=O)cc1,·,-14%,·,?,-13%
COc1ccc(Cn2c(SCc3ccc(C)cc3)nc3cc(OC)c(OC)cc3c2=N)cc1Cl,16,30%[38.3 µM],16,?,-21%
CCOc1ccc(S(=O)(=O)N2CCN(C(=S)NCc3ccco3)CC2)cc1,·,3%,-87*,-13%,-7%
Cc1cc(C)c(S(=O)(=O)N(C)CC(N)=O)c(C)c1,3,3%[38.3 µM],-85*,11%,-15%
Cc1c(C(c2ccc(N(C)C)cc2)c2c(C)n(C)n(-c3ccccc3)c2=O)c(=O)n(-c2ccccc2)n1C,·,2%,·,18µM*,·
Cc1[nH]c(N)nc(=S)c1CCC(=O)O,·,-5%,·,-7%[13.5 µM],-11%
COC(=O)c1ccc(NC(=O)CN2C(=O)c3cccc4cccc2c34)cc1,12,·,·,·,·
SMILES,IMPase cell inh,IMPase Li cell,PNC inhibitor,ALDH1A1 inh,HPGD block
CCN(CC)CCNc1nc(-c2cccs2)c(CC(=O)O)s1,·,7%,·,20µM*,·
O=C(NCc1cccnc1)c1ccc(-c2ccc(Cl)cc2)o1,·,0%,·,?,·
Cc1c(C(=O)N2CCCCCC2)nnn1-c1nonc1N,1,10%[38.3 µM],60,11µM*,32µM*
O=S(=O)(c1cc(Cl)ccc1Cl)N1CCCC1,-4,46%[38.3 µM],?,0.089µM*,-15%
COC(=O)c1ccc(CSc2nnc(Nc3ccccc3OC)s2)o1,7,-3%[38.3 µM],8,25µM*,-21%
O=C(/C=C(/c1ccc(Cl)cc1)n1cncn1)c1ccccc1,·,-12%,-30,8%,-23%
COC(=O)C1=C2N(Cc3ccccc3)C(C)=C(C(=O)OC)C(c3ccccc3)N2C(=O)[C@](O)(C(=O)OC)C1 (some centres not stated),·,·,·,18%[13.5 µM],·
Cc1cc(S(=O)(=O)N2CCOCC2)ccc1F,-3,21%[38.3 µM],4,-2%,-7%
CN1CCN(CN2C(=O)C3C4C=CC(C3C2=O)C2C3C(=O)N(CN5CCN(C)CC5)C(=O)C3C42)CC1 (configuration not stated),·,9%,·,-12%[13.5 µM],-3%
COc1ccc(OCCN2C(=O)NC(C)(c3ccc(C)cc3)C2=O)cc1 (configuration not stated),1,-5%,242,?,-13%
CCOCCOc1nc(C)cc(C)c1S(=O)(=O)c1ccccc1C,·,4%,·,0%,·
N#C[C@@H]1[C@@H]2C(=O)N(c3ccc4c(c3)OCCO4)C(=O)[C@@H]2C2c3ccccc3C=CN21 (some centres not stated),-3,10%,-100*,?,?
Cc1cc(NCc2ccccc2)n2ncnc2n1,·,1%,·,8%,·
C=CCOC(=O)N[C@@H](CC(C)C)/C(C(=O)OC)=C(\C)NCc1ccccc1,·,26%,·,-4%,-20%
CCN1CCN(C(=O)CCc2nnc(CCCCc3ccccc3)o2)[C@@H](C)C1=O,·,8%,·,8.9µM*,·
O=C(CN1C(=O)CC(c2ccco2)Sc2ccccc21)NCC1CCCO1 (configuration not stated),3,-6%[38.3 µM],27,10µM*,-10%
COC(=O)C(C)N1C(=O)S/C(=C/c2cc(C)n(-c3ccccn3)c2C)C1=O (configuration not stated),6,38%[38.3 µM],15,?,-5%
Cc1cc(NS(=O)(=O)c2ccc(NC(=O)C(CC(C)C)N3C(=O)c4ccccc4C3=O)cc2)nc(C)n1 (configuration not stated),1,-2%[38.3 µM],10,6%,-5%
Cc1cccn2c(=O)c(C=O)c(N3CCN(c4ccccc4)CC3)nc12,·,11%,·,?,·
Cc1nonc1C1CCCN1Cc1nc(-c2ccccc2Cl)oc1C (configuration not stated),·,4%,·,?,·
S=C(NCc1cccnc1)Nc1ccc(Oc2ccccc2)cc1,·,14%,·,32µM*,·
CCOc1cc(/C=C2\C(=O)N(CCc3ccc(OC)c(OC)c3)C(C)=C2C(=O)OC)ccc1O,·,6%,37,11µM*,?
CCCn1c2c(c(O)c(C(=O)NCCCN(CC)CC)c1=O)CCCC2,-3,9%,-100*,28µM*,-13%
CCC(C(=O)Nc1cc(C)nn1-c1nc(C)cc(C)n1)c1ccccc1 (configuration not stated),9,13%[38.3 µM],34,?,-15%
O=C(C[n+]1ccccc1)Nc1ccccc1Br,·,11%,·,1.8µM*,·
S=C(S)NCCN1CCNCC1,·,2%,·,-3%[13.5 µM],-18%
CN(C)c1oc(COc2ccccc2F)nc1C#N,-3,28%[38.3 µM],-26,0%,-13%
c1cncc(CSc2ncnc3nc[nH]c23)c1,·,-10%,·,2%[13.5 µM],-3%
O=C(COc1ccc(Cl)cc1)NCc1nnc(SCC(=O)NC2CCCCC2)o1,-2,11µM*,?,-1%,-16%
